A selection: hits, their analogues and other compounds. The true share with any hit is near 17%.
DT40 TDP1 CPT: growth inhibition of DT40 Tdp1-/-;hTDP1 cells with camptothecin (screen for TDP1 inhibitors). chicken DT40 Tdp1-/-;hTDP1 cells + 20 nM CPT, ATP luminescence, 48 h. Potency, µM (top dose mostly 46.2 µM), for the others: at the top dose activity change, negative = growth inhibition, most hits filed as inhibitors. 12% of 420,000 active. AID 686979; note: % is set by controls: 0 for no effect and ±100 for the full control effect; nearly all actives have a fitted effect of over 55% in size
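Chicken DT40 Tdp1-/- cells stably complemented with human TDP1 were seeded at 400 cells/well in medium containing 20 nM camptothecin, exposed to pin-transferred compounds, and grown at 37 °C for at least 48 hr. Viability was read as ATP luminescence.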
TGFb SMAD3 inh: TGF-b pathway inhibition; Potency, µM (highest dose often 46.1 µM), for the others: top-dose activity, negative = inhibition, hits mostly inhibitors; 1.2% of 410,000 active; AID 588855; HepG2 CAGA-GFP TGF-b/SMAD3 reporter, GFP fluorescence, 18 h; TGF-beta stimulated, 500 pg/mL final; note: % is set by controls: 0 for no effect and ±100 for the full control effect; nearly all actives have a fitted effect of over 65% in size
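Per well, imaged GFP fluorescence of HEPG2 CAGA-GFP cells gives the signal; cells get compound, then TGF-beta (500 pg/mL final), 18 h at 37 degrees C; %Activity versus -TGF-beta and +DMSO controls.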
ATXN2 expr inh: ATXN2 expression inhibition. 0.72% of 360,000 active. Potency, µM (doses to about 57 µM), for inactives: top-dose activity change, negative = inhibition, usual class: inhibitors. AID 1745845. HEK-293 ATXN2-luciferase reporter, luminescence, 24 h; note: % is set by controls: 0 for no effect and ±100 for the full control effect; nearly all actives have a fitted effect of over 55% in size
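ATXN2-luciferase reporter cells (luciferase flanked by upstream and downstream ATXN2 gene portions) were treated 24 h at 37 °C with compounds at up to 57 uM. SteadyGlo luminescence gave expression; GF-AFC fluorescence gave viability.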
DT40 TDP1 no CPT: qHTS for Inhibitors of human tyrosyl-DNA phosphodiesterase 1 (TDP1): qHTS in cells in absence of CPT; AID 686978, 2013; 15% of 420,000 active; DT40 Tdp1-/- hTDP1 cells, no CPT, ATP luminescence, 48 h; Potency, µM (series often up to 46.2 µM), for the others: at the top dose activity change, negative = growth inhibition, hits mostly inhibitors; note: % is set by controls: 0 for no effect and ±100 for the full control effect; nearly all actives have a fitted effect of over 55% in size
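Cells were dispensed at 400 per well, compounds added by pin tool, plates incubated ≥48 hr at 37 °C, then CellTiter-Glo added for 30 min at room temperature before luminescence reading. Line: DT40 Tdp1-/- complemented with hTDP1; camptothecin omitted.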
ATXN viability: cell viability loss in ATXN counter-screen. S2 cells (HEK-293 line with an ATXN2-luciferase reporter) viability, CellTiter-Fluor protease fluorescence, 24 h. Potency, µM (series often up to 56.7 µM), most hits filed as cytotoxic. 0.49% of 400,000 active; note: nearly all actives have a fitted effect of over 40% in size
HepG2 tox: counter-screen for TGF-b inhibitors: cytotoxicity in HepG2 cells; HepG2 CAGA-GFP viability, ATP luminescence, 18 h; Potency, µM (series often up to 46.1 µM), inactives show at the highest dose activity change, negative = cytotoxicity, most hits filed as cytotoxic; 0.76% of 410,000 active
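HepG2 CAGA-GFP cells (1000/well, DMEM with 1% FBS) received compound, then TGF-beta at 500 pg/mL final, and were incubated 18 hours at 37 degrees C. Viability was read by CellTiter-Glo luminescence. Media-only wells were set as complete cell-killing and DMSO as no toxicity.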
* marks the source's active call; other numbers are inactive results; i = inactive; ? = inconclusive; nt = not tested or not shown; ! = not confirmed by another sample; [ ] = another dose, or the depositor's remark. Calls come from the whole dose curve; as a rule, active = well fitted curve in the direction sought with a large enough effect; inconclusive = small, poorly fitted or top-dose-only effect, or another doubt; inactive = no such curve, though single readings can be large; an effect the other way counts as inactive or inconclusive. Potency is the fitted concentration of half-maximal effect.

SMILES	DT40 TDP1 CPT	TGFb SMAD3 inh	ATXN2 expr inh	DT40 TDP1 no CPT	ATXN viability	HepG2 tox
Brc1ccc2c(c1)-c1ccccc1C1=NCCN12	1.46µM*	15.8µM*	nt	0.82µM*	?	-1.6%
Cc1nnc(SCC(=O)N(CC(C)C)C2CCS(=O)(=O)C2)s1 (stereo unspecified)	-3.1%	?	6.7%	9.6%	i	-10.5%
COc1ccc(-c2nc(NC(=O)c3ccco3)sc2C)cc1	20.6µM*	-18.2%	nt	23.1µM*	i	-22.6%
Cc1ccc(S(=O)(=O)N(CC(=O)Nc2cccc(N(C)S(C)(=O)=O)c2)c2ccc(Cl)c(Cl)c2)cc1	20.6µM*	?	-22.5%	23.1µM*	i	-36.0%
Clc1cccc(Cc2c(-c3cccc(Cl)c3)nc3ccc(Br)cn23)c1	?	14.1µM*	4.5%	?	?	-28.6%
CCOC(=O)N1CCN(C(=O)C2CCC(=O)N(Cc3ccccc3OC)C2)CC1 (stereo unspecified)	1.9%	-9.0%	nt	3.1%	i	-3.8%
COC(=O)c1ccsc1NC(=O)CCS(=O)(=O)c1ccc(Cl)cc1	?	-13.6%	12.0%	18.4µM*	?	-18.2%
COc1cc(NC(=O)CCC(=O)N2CCN(S(=O)(=O)c3ccc(C)cc3)CC2)cc(OC)c1	-0.9%	1.7%	2.9%	-20.2%	i	-7.1%
COc1ccc(F)cc1C(=O)C1CCCN(C(=O)c2ccccc2N(C)C)C1 (stereo unspecified)	?	?	nt	18.4µM*	i	-51.8%
CCC(C)NC(=S)Nc1ccc2nc(N3CCN(CC)CC3)cc(C)c2c1 (stereo unspecified)	?	1.3%	nt	23.1µM*	i	-44.6%
O=C(COc1ccc(F)cc1)Nc1nc2c(s1)CCCC2	-80.1%	3.1%	39.5%	-65.1%	i	-9.5%
CC(C)N1CCC(C)(C(=O)Nc2ccc(-n3cccc3)cc2)C1 (stereo unspecified)	?	12.8%	-2.0%	?	i	-25.0%
CCOc1ccc2nc(N/C(N)=N/C(=S)Nc3cccc(OC)c3)nc(C)c2c1	?	-0.6%	-9.7%	?	?	2.6%
CCOc1ccc(NC(=O)CSc2nccn2C2CCCC2)cc1	-6.3%	0.3%	nt	?	nt	-3.8%
COc1ccc(-c2nc(S(=O)(=O)c3ccc(Cl)cc3)c(NCc3ccccc3)o2)cc1	16.4µM*	-1.1%	-7.1%	?	i	-2.1%
C/C(=N\NC(=O)c1cc(Br)ccc1O)c1ccccn1	3.26µM*	?	?	3.66µM*	i	-27.0%
C/C(CC(=O)Nc1ccccn1)=N\NC(=O)c1ccccc1O	4.11µM*	-24.3%	?	16.4µM*	?	-36.6%
COc1ccccc1N1CCN(C(=O)C2CCN(S(=O)(=O)c3ccc(C)cc3)CC2)CC1	-15.3%	9.4%	47.7%	?	i	-4.7%
O=C(CCCCCNC(=O)c1ccccc1Br)N=Nc1c(O)[nH]c2ccccc12	20.6µM*	0.8%	nt	?	i	-2.9%
CCN(Cc1nc2cc(Cl)ccc2c(=O)[nH]1)C(=O)c1cccc(NC(=O)c2cccs2)c1	?	?	nt	?	?	-56.9%
Cc1cc(NC(=O)c2cc(-c3cccs3)nc3ccccc23)no1	20.6µM*	2.2%	-15.7%	25.9µM*	i	-0.2%
c1ccc(Cc2nc3ccccc3n2Cc2ccccc2)cc1	-21.2%	?	-21.9%	?	i	-26.5%
C/C(=N\Nc1nc(-c2ccccc2O)nc2ccccc12)c1ccccc1	?	-11.6%	-10.5%	7.31µM*	i	-11.1%
O=C(NCc1cccs1)C1CC(c2ccccc2O)=NO1 (stereo unspecified)	20.6µM*	-22.8%	53.7%	?	i	10.8%
Cc1oc2cc3oc(=O)c(CCC(=O)NCCC(=O)O)c(C)c3cc2c1C	8.6%	-18.8%	nt	-14.7%	i	-2.2%
SMILES	DT40 TDP1 CPT	TGFb SMAD3 inh	ATXN2 expr inh	DT40 TDP1 no CPT	ATXN viability	HepG2 tox
Cc1cccc2cc(C#N)c(SCCN3CCCCC3)nc12	?	?	25.1µM*	?	i	-21.2%
COc1ccc(/C=N/NC(=O)COc2ccccc2-c2ccccc2)cc1	0.581µM*	?	-37.9%	0.651µM*	?	-83.2%
CC(=O)N1N=C(c2ccc(Br)cc2)OC12CCCC2	-9.5%	3.2%	-24.3%	-19.8%	i	16.6%
CCOc1cc(CNCCc2ccccc2)ccc1OCC(=O)NC(C)(C)C	18.4µM*	4.5%	-8.2%	20.6µM*	?	-31.7%
Cc1ccc(N=Nc2c(=O)[nH]n3c(C)cc(C)nc23)cc1	-12.0%	0.0%	-10.4%	-30.2%	?	0.2%
CCN(CC(=O)NCc1cccs1)C(=O)c1ccc(-c2ccccc2F)o1	?	2.8%	13.5%	18.4µM*	?	-0.4%
Cc1ccc([C@H]2C[C@H](O)[C@@H](n3cc(C4CC4)nn3)CN2C(=O)c2cccs2)cc1	-21.1%	9.8%	-2.4%	-15.7%	?	-21.6%
O=C(Cn1cc(S(=O)(=O)Cc2cccc(Cl)c2)c2ccccc21)NCCc1ccccc1	-10.5%	-8.1%	nt	-1.0%	nt	1.4%
O=C(CSc1ccccc1)Nc1nc2ccccc2[nH]1	?	-6.4%	26.1%	20.6µM*	i	-15.4%
CC(C)Cn1c(N)c(C(=O)COC(=O)c2ccncc2)c(=O)n(C)c1=O	-20.9%	0.3%	-0.4%	?	i	-34.1%
Cn1c(=O)cc(Cl)[nH]c1=O	2.3%	-3.3%	-3.0%	-7.1%	i	7.6%
O=C(/C=C/c1ccc(Cl)cc1)Nc1cc(S(=O)(=O)N2CCOCC2)ccc1N1CCOCC1	?	-15.3%	0.6%	?	i	-11.5%
CCCc1nc2ccc(Br)cn2c1Cc1ccccc1	4.61µM*	?	11.2%	2.91µM*	i	-16.6%
O=C(CN(c1cccc([N+](=O)[O-])c1)S(=O)(=O)c1ccccc1)NCc1cccnc1	8.3%	25.4%	-7.0%	-15.5%	i	1.1%
S=C(NCCN1CCOCC1)Nc1ccc(Cl)c(Cl)c1	-3.2%	-24.7%	-2.1%	1.2%	i	-10.3%
